Test results published in PubChem BioAssay AID1159580 (chemical genetic matrix, 2015).
About 2,000 (36%) of roughly 5,500 compounds were called active. Roughly 18% stayed inconclusive and do not appear here. No stated cut-off is given here; in the data, active means normalized growth mostly below about 0.91 (no sharp cut-off); inconclusive means no clear call, values can overlap the other calls; inactive means mostly above about 0.92. The list shows a part of the results.

Assay: chemical genetic growth profiling, strain panel (AID 1159580);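 further: tested at 20 µM; growth read once vehicle control cultures reached saturation at 30 °C; 1 = growth at the plate median or of vehicle wells; lower values mean less growth of the strain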
Conditions: S. cerevisiae deletion strains, growth OD

Measured: normalized growth

CNC(=O)Oc1ccccc1OC(C)C
inactive: locus YAL013W, strain DEP1, active compounds read low 1.01 | locus YAL021C, strain ccr4, active compounds read low 0.987 | locus YAL026C, strain drs2, active compounds read low 0.99 | locus YAL030W, strain snc1, active compounds read low 0.992 | locus YBL061C, strain skt5, active compounds read low 0.987 | locus YBR009C, strain hhf1, active compounds read low 0.99 | locus YBR021W, strain FUR4, active compounds read low 1.02 | locus YBR023C, strain chs3, active compounds read low 0.985 | locus YBR171W, strain sec66, active compounds read low 0.97 | locus YBR229C, strain ROT2, active compounds read low 1.02 | locus YBR231C, strain swc5, active compounds read low 0.984 | locus YBR279W, strain paf1, active compounds read low 0.989 | locus YCL011C, strain gbp2, active compounds read low 0.994 | locus YCL016C, strain dcc1, active compounds read low 0.99 | locus YCL029C, strain bik1, active compounds read low 0.994 | locus YCL061C, strain MRC1, active compounds read low 0.994 | locus YCL069W, strain vba3, active compounds read low 0.989 | locus YCR088W, strain abp1, active compounds read low 0.99 | locus YDL005C, strain med2, active compounds read low 0.985 | locus YDL035C, strain GPR1, active compounds read low 1.03 | locus YDL040C, strain nat1, active compounds read low 0.979 | locus YDL074C, strain BRE1, active compounds read low 1.08 | locus YDL101C, strain DUN1, active compounds read low 1.02 | locus YDL134C, strain PPH21, active compounds read low 1.02 | locus YDL185W, strain tfp1, active compounds read low 0.979 | locus YDL192W, strain arf1, active compounds read low 0.989 | locus YDR001C, strain nth1, active compounds read low 0.993 | locus YDR069C, strain doa4, active compounds read low 0.983 | locus YDR101C, strain arx1, active compounds read low 0.983 | locus YDR137W, strain rgp1, active compounds read low 1.05 | locus YDR150W, strain NUM1, active compounds read low 1.02 | locus YDR159W, strain sac3, active compounds read low 0.973 | locus YDR162C, strain NBP2, active compounds read low 1.01 | locus YDR195W, strain ref2 0.915 | locus YDR297W, strain sur2, active compounds read low 0.998 | locus YDR318W, strain mcm21, active compounds read low 0.996 | locus YDR334W, strain swr1, active compounds read low 0.982 | locus YDR335W, strain msn5, active compounds read low 0.998 | locus YDR388W, active compounds read low 0.986 | locus YDR392W, strain spt3, active compounds read low 0.978 | locus YDR502C, strain sam2, active compounds read low 1 | locus YEL003W, strain gim4, active compounds read low 0.993 | locus YEL037C, strain rad23, active compounds read low 0.989 | locus YEL061C, strain CIN8 (second series), active compounds read low 0.983 | locus YEL061C, strain CIN8, active compounds read low 1.01 | locus YER015W, strain faa2, active compounds read low 0.991 | locus YER016W, strain bim1, active compounds read low 0.991 | locus YER110C, active compounds read low 0.994 | locus YER111C, strain swi4, active compounds read low 0.984 | locus YER155C, strain BEM2 (second series), active compounds read low 0.97 | locus YER155C, strain BEM2, active compounds read low 1.02 | locus YER167W, strain BCK2, active compounds read low 1 | locus YFR010W, strain ubp6, active compounds read low 0.992 | locus YGL078C, strain dbp3, active compounds read low 0.966 | locus YGL086W, strain mad1, active compounds read low 0.994 | locus YGL167C, strain pmr1, active compounds read low 0.987 | locus YGL173C, strain kem1, active compounds read low 0.987 | locus YGL227W, strain vid30, active compounds read low 0.982 | locus YGL240W, strain doc1, active compounds read low 0.974 | locus YGL248W, strain PDE1, active compounds read low 1.02 | locus YGL253W, strain hxk2, active compounds read low 0.99 | locus YGR078C, strain PAC10, active compounds read low 1.03 | locus YGR135W, strain pre9, active compounds read low 0.993 | locus YGR229C, strain SMI1, active compounds read low 1.03 | locus YGR252W, strain gcn5, active compounds read low 0.991 | locus YHR013C, strain ard1, active compounds read low 0.954 | locus YHR027C, strain rpn1, active compounds read low 0.996 | locus YHR030C, strain SLT2, active compounds read low 1.02 | locus YHR079C, strain IRE1 (second series), active compounds read low 0.988 | locus YHR094C, strain hxt1, active compounds read low 0.992 | locus YHR129C, strain ARP1, active compounds read low 1.03 | locus YHR142W, strain chs7, active compounds read low 1 | locus YHR200W, strain rpn10, active compounds read low 0.986 | locus YIL066C, strain RNR3, active compounds read low 1.02 | locus YIL073C, strain SPO22, active compounds read low 0.999 | locus YIL125W, strain kgd1, active compounds read low 0.984 | locus YIR030C, strain dcg1, active compounds read low 0.986 | locus YJL092W, strain hpr5, active compounds read low 0.998 | locus YJL095W, strain BCK1 (second series), active compounds read low 0.986 | locus YJL095W, strain BCK1, active compounds read low 1.02 | locus YJL115W, strain asf1, active compounds read low 0.972 | locus YJL129C, strain trk1, active compounds read low 0.986 | locus YJL134W, strain LCB3, active compounds read low 1.02 | locus YJL154C, strain vps35, active compounds read low 0.993 | locus YJL164C, strain tpk1, active compounds read low 0.996 | locus YJL166W, strain qcr8, active compounds read low 0.994 | locus YJL168C, strain set2, active compounds read low 0.989 | locus YJL187C, strain SWE1 (second series), active compounds read low 1.02 | locus YJL187C, strain SWE1, active compounds read low 0.995
